Our source for the binding signal values is PMC12529666, “Dysregulation of AGO2-miRNA dynamics underlies the AGO2-associated Lessel–Kreienkamp syndrome”.

Holding throughout (test): RNA Bind-n-Seq (nitrocellulose filter binding and sequencing); miR-122 guide loaded in AGO2; 60 min incubation; 30 mM Tris pH 8.0, 100 mM potassium acetate, 2 mM magnesium acetate, 0.5 mM TCEP, 0.005% NP-40, 0.01 mg/ml yeast tRNA; 3 nM AGO2-miR-122, 100 nM RNA library; 60; high values mean tight binding
Holding throughout (details): protein: recombinant; tags: His6 (N-terminal, pFastBac HTA)

One assay addresses AGO2 L192P (Homo sapiens, UniProt Q9UKV8 1-859, L192P;S387D;S824A;S828D;S831D;S834A). A digest of the protocol:
(§1)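 Fold enrichment is each target's read fraction divided by its read fraction in the input library. Sf9 insect cells expressed His-tagged AGO2 from baculovirus; the protein was loaded with a synthetic guide RNA and purified by Ni-NTA and a biotinylated capture oligo. The bound RNA was extracted, reverse-transcribed, barcode-amplified and sequenced on Illumina.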

For another assay, the target named is AGO2 A367P (Homo sapiens, UniProt Q9UKV8 1-859, A367P;S387D;S824A;S828D;S831D;S834A). The essentials: as §1
AGO2 A367P, sequence (Q9UKV8 whole entry A367P/S387D/S824A/S828D/S831D/S834A): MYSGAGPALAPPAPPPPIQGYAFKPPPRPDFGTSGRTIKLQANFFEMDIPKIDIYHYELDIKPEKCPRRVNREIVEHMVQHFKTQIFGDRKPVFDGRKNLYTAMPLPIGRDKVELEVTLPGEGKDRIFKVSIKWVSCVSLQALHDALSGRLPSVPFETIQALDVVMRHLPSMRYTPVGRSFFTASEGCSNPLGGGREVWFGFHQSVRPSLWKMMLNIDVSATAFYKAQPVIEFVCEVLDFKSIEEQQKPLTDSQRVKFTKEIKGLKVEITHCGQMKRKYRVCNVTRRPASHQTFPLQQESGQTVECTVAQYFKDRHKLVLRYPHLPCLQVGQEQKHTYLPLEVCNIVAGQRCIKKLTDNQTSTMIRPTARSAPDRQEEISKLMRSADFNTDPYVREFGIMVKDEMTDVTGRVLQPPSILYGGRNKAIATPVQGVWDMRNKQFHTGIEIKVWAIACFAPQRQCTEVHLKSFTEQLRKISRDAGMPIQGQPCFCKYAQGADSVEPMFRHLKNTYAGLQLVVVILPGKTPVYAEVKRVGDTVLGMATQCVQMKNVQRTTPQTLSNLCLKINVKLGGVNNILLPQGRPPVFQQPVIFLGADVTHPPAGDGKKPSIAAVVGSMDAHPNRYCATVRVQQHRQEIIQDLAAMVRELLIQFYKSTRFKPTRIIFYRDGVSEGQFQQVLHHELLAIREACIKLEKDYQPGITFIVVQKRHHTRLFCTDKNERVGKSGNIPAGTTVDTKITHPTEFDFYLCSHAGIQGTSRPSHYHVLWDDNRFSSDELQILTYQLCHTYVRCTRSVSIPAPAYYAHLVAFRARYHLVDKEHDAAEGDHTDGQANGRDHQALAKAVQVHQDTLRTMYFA
The next assay has as its target AGO2 T357M (Homo sapiens, UniProt Q9UKV8 1-859, T357M;S387D;S824A;S828D;S831D;S834A). The essentials: as §1
A further assay has as its target AGO2 F182del (Homo sapiens, UniProt Q9UKV8 1-859, S387D;S824A;S828D;S831D;S834A;del182-182). A digest of the protocol: as §1

AGO2 F182del, sequence (Q9UKV8 other isoform, or with tags, fused parts or gaps S387D;S824A;S828D;S831D;S834A;del182-182): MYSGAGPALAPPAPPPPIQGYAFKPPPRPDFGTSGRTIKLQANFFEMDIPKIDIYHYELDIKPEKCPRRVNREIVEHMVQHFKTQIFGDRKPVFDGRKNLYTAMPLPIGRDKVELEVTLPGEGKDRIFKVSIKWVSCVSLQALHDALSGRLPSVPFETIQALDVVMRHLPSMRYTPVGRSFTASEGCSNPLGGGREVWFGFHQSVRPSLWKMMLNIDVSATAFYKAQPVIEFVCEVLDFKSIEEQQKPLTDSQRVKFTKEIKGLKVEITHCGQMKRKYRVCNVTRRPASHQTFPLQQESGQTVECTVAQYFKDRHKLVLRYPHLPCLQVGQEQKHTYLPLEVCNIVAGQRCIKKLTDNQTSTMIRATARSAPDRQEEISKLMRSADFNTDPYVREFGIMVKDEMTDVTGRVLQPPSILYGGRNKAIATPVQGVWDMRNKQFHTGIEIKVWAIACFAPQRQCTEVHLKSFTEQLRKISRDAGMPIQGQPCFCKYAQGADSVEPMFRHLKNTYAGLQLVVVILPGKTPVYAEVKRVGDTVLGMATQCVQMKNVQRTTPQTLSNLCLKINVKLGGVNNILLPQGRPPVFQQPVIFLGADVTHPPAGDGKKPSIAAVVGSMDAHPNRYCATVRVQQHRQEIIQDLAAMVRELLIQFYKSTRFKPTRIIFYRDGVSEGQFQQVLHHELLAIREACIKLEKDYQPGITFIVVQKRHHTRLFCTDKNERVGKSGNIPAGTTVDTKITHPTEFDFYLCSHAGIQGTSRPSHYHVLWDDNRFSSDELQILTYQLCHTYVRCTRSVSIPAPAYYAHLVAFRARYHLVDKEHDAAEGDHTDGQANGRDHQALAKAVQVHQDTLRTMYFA
AGO2 L192P, sequence (Q9UKV8 whole entry L192P/S387D/S824A/S828D/S831D/S834A): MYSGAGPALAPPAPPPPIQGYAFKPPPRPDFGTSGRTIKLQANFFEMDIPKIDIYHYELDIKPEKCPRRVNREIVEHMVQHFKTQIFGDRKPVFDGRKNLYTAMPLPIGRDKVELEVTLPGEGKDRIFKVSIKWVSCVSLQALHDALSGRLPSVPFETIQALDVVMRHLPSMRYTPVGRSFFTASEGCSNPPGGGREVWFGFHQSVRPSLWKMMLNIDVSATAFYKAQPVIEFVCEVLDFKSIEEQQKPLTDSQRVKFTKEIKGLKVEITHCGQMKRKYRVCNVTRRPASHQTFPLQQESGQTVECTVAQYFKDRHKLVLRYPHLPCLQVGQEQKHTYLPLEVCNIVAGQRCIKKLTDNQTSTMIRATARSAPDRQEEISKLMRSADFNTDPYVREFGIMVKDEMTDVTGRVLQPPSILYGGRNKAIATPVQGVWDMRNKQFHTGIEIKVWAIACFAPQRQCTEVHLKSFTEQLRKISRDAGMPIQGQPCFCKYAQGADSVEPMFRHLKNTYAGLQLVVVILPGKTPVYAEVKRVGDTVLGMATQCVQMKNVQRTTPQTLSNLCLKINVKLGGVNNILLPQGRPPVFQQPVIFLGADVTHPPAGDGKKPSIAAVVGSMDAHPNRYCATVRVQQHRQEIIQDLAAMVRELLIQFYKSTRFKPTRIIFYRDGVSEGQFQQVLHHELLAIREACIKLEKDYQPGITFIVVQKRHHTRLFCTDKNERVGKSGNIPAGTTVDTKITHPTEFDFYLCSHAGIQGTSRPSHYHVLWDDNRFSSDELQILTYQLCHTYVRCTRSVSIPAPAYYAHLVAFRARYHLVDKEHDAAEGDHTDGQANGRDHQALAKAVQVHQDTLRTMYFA
AGO2 T357M, sequence (Q9UKV8 whole entry T357M/S387D/S824A/S828D/S831D/S834A): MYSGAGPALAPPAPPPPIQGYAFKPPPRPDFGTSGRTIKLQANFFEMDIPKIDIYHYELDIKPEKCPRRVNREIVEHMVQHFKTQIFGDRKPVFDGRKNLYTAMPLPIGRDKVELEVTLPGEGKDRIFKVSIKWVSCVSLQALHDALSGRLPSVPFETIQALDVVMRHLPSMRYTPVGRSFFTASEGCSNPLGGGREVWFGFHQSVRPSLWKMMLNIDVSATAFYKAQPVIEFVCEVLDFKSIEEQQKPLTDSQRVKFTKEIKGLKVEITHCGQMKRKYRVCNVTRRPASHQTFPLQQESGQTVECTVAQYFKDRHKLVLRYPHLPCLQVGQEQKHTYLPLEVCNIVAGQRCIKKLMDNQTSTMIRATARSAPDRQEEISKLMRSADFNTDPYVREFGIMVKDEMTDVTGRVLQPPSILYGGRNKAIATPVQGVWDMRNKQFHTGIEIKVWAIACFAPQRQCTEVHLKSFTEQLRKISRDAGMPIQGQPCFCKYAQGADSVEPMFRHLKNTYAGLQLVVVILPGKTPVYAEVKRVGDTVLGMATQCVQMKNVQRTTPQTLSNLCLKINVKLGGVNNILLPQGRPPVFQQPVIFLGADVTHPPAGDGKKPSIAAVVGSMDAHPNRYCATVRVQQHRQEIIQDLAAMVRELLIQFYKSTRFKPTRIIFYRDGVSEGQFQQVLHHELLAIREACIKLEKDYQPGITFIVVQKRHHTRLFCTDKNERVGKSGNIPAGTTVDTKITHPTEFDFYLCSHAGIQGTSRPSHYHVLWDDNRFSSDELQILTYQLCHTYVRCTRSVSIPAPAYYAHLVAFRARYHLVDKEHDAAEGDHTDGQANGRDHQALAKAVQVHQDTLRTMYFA

B1: ACGCCTTA (ssRNA)
RNA 1: GAGUUCUACAGUCCGACGAUCCCAACACGCCUUACACCUGGAAUUCUCGGGUGCCAA
RNA 2: UGGAGUGUGACAAUGGUGUUUG
DNA 1: GATCGTCGGACTGTAGAACTC
DNA 2: TTGGCACCCGAGAATTCCA
modifications: constant regions annealed to DNA blockers; guide miR-122 5' phosphate
Regarding B1, the binding signal with AGO2 L192P is 0.493 fold enrichment over input; with AGO2 A367P, 0.221 fold enrichment over input; with AGO2 T357M, 0.625 fold enrichment over input; with AGO2 F182del, 0.246 fold enrichment over input.

B2: GTATTCCG (ssRNA)
RNA 1: GAGUUCUACAGUCCGACGAUCCCAACGUAUUCCGCACCUGGAAUUCUCGGGUGCCAA
RNA 2: UGGAGUGUGACAAUGGUGUUUG
DNA 1: GATCGTCGGACTGTAGAACTC
DNA 2: TTGGCACCCGAGAATTCCA
modifications: constant regions annealed to DNA blockers; guide miR-122 5' phosphate
On to B2, for which the figures for the binding signal with AGO2 L192P, with AGO2 A367P and in the assay with AGO2 T357M were 0.43 fold enrichment over input, 0.158 fold enrichment over input and 0.624 fold enrichment over input, respectively.

B3: GCGTTCTA (ssRNA)
RNA 1: GAGUUCUACAGUCCGACGAUCCCAACGCGUUCUACACCUGGAAUUCUCGGGUGCCAA
RNA 2: UGGAGUGUGACAAUGGUGUUUG
DNA 1: GATCGTCGGACTGTAGAACTC
DNA 2: TTGGCACCCGAGAATTCCA
modifications: constant regions annealed to DNA blockers; guide miR-122 5' phosphate
For B3, the binding signal is 0.449 fold enrichment over input with AGO2 L192P, 0.169 fold enrichment over input with AGO2 A367P and 0.609 fold enrichment over input with AGO2 T357M.

B4: GTGCTTCA (ssRNA)
RNA 1: GAGUUCUACAGUCCGACGAUCCCAACGUGCUUCACACCUGGAAUUCUCGGGUGCCAA
RNA 2: UGGAGUGUGACAAUGGUGUUUG
DNA 1: GATCGTCGGACTGTAGAACTC
DNA 2: TTGGCACCCGAGAATTCCA
modifications: constant regions annealed to DNA blockers; guide miR-122 5' phosphate
Regarding B4, the binding signal with AGO2 L192P was 0.507 fold enrichment over input; with AGO2 A367P, 0.218 fold enrichment over input; in the assay with AGO2 T357M it was 0.615 fold enrichment over input; with AGO2 F182del it was 0.235 fold enrichment over input.

B5: GTATTCTA (ssRNA)
RNA 1: GAGUUCUACAGUCCGACGAUCCCAACGUAUUCUACACCUGGAAUUCUCGGGUGCCAA
RNA 2: UGGAGUGUGACAAUGGUGUUUG
DNA 1: GATCGTCGGACTGTAGAACTC
DNA 2: TTGGCACCCGAGAATTCCA
modifications: constant regions annealed to DNA blockers; guide miR-122 5' phosphate
Take B5: the binding signal with AGO2 L192P was 0.434 fold enrichment over input; in the assay with AGO2 A367P, 0.164 fold enrichment over input; with AGO2 T357M, 0.606 fold enrichment over input.

B6: ACGCTCTA (ssRNA)
RNA 1: GAGUUCUACAGUCCGACGAUCCCAACACGCUCUACACCUGGAAUUCUCGGGUGCCAA
RNA 2: UGGAGUGUGACAAUGGUGUUUG
DNA 1: GATCGTCGGACTGTAGAACTC
DNA 2: TTGGCACCCGAGAATTCCA
modifications: constant regions annealed to DNA blockers; guide miR-122 5' phosphate
As to B6, the figures for the binding signal in the assay with AGO2 L192P, in the assay with AGO2 A367P and with AGO2 T357M were 0.429 fold enrichment over input, 0.173 fold enrichment over input and 0.54 fold enrichment over input, respectively.

B7: ATGTCCTA (ssRNA)
RNA 1: GAGUUCUACAGUCCGACGAUCCCAACAUGUCCUACACCUGGAAUUCUCGGGUGCCAA
RNA 2: UGGAGUGUGACAAUGGUGUUUG
DNA 1: GATCGTCGGACTGTAGAACTC
DNA 2: TTGGCACCCGAGAATTCCA
modifications: constant regions annealed to DNA blockers; guide miR-122 5' phosphate
B7: the binding signal is 0.506 fold enrichment over input with AGO2 L192P, 0.238 fold enrichment over input with AGO2 A367P, 0.592 fold enrichment over input with AGO2 T357M and 0.262 fold enrichment over input with AGO2 F182del.

B8: ATATTCTA (ssRNA)
RNA 1: GAGUUCUACAGUCCGACGAUCCCAACAUAUUCUACACCUGGAAUUCUCGGGUGCCAA
RNA 2: UGGAGUGUGACAAUGGUGUUUG
DNA 1: GATCGTCGGACTGTAGAACTC
DNA 2: TTGGCACCCGAGAATTCCA
modifications: constant regions annealed to DNA blockers; guide miR-122 5' phosphate
For the molecule B8, the results for the binding signal with AGO2 L192P, with AGO2 A367P and in the assay with AGO2 T357M were 0.453 fold enrichment over input, 0.18 fold enrichment over input and 0.631 fold enrichment over input, respectively.

B9: GCGCTCTA (ssRNA)
RNA 1: GAGUUCUACAGUCCGACGAUCCCAACGCGCUCUACACCUGGAAUUCUCGGGUGCCAA
RNA 2: UGGAGUGUGACAAUGGUGUUUG
DNA 1: GATCGTCGGACTGTAGAACTC
DNA 2: TTGGCACCCGAGAATTCCA
modifications: constant regions annealed to DNA blockers; guide miR-122 5' phosphate
Consider B9, for which the binding signal with AGO2 L192P is 0.459 fold enrichment over input; in the assay with AGO2 A367P it was 0.19 fold enrichment over input; with AGO2 T357M it was 0.635 fold enrichment over input.

B10: GCGCCCTA (ssRNA)
RNA 1: GAGUUCUACAGUCCGACGAUCCCAACGCGCCCUACACCUGGAAUUCUCGGGUGCCAA
RNA 2: UGGAGUGUGACAAUGGUGUUUG
DNA 1: GATCGTCGGACTGTAGAACTC
DNA 2: TTGGCACCCGAGAATTCCA
modifications: constant regions annealed to DNA blockers; guide miR-122 5' phosphate
Regarding B10, the binding signal with AGO2 L192P is 0.492 fold enrichment over input; in the assay with AGO2 A367P, 0.195 fold enrichment over input; with AGO2 T357M, 0.721 fold enrichment over input.

B11: GCATTTTA (ssRNA)
RNA 1: GAGUUCUACAGUCCGACGAUCCCAACGCAUUUUACACCUGGAAUUCUCGGGUGCCAA
RNA 2: UGGAGUGUGACAAUGGUGUUUG
DNA 1: GATCGTCGGACTGTAGAACTC
DNA 2: TTGGCACCCGAGAATTCCA
modifications: constant regions annealed to DNA blockers; guide miR-122 5' phosphate
As for B11, the binding signal in the assay with AGO2 L192P is 0.476 fold enrichment over input; in the assay with AGO2 A367P, 0.18 fold enrichment over input; in the assay with AGO2 T357M, 0.643 fold enrichment over input; with AGO2 F182del, 0.123 fold enrichment over input.
